Cycloheximide cs = counter-screen for Shiga toxin inhibitors: cycloheximide protein synthesis inhibition. 300,000 compounds, 12% hits. cell reporter, cycloheximide protein synthesis inhibition counterscreen. max response, %. AID 2314; in the data active = max response mostly above about 13%, no sharp cut-off; inactive = mostly below about 14%; also: read at 38.3 µM for the half of the compounds with a filed dose; 0% is about no effect
SARS PLpro yeast = SARS-CoV PLP inhibition in yeast; S. cerevisiae expressing SARS-CoV PLpro, growth rescue; Potency, µM (top dose mostly 32.9 µM), for inactives: at the highest dose activity, positive = growth rescue, hits mostly activators; 330,000 compounds, 0.19% hits; AID 485353; also: potency is read from the fitted curve at half-maximal effect; 0% is about no effect; nearly all actives have a fitted effect of over 55% in size
Shiga inhibitor = inhibitors of Shiga toxin in Vero cells; Vero cells, Shiga toxin protein synthesis inhibition reporter; inhibition, % at 38.7 µM; 290,000 compounds, 9.2% hits; in the data active = inhibition mostly above about 28%, no sharp cut-off; inactive = mostly below about 43%; also: 0% is about no effect
Pf growth 48h = inhibits P. falciparum growth in the first generation, 48 h | P. falciparum luciferase growth in erythrocytes, 48 h | Potency, µM (series often up to 28.7 µM), for inactives: at the highest dose activity change, negative = inhibition, usual class: inhibitors | 310,000 compounds, 5.9% hits; active = well fitted inhibition curve with a large enough effect; inconclusive = small, poorly fitted or top-dose-only effect, or another doubt; inactive = no such curve, though single readings can be large or run the other way; also: potency is read from the fitted curve at half-maximal effect; % is scaled to controls: 0 for no effect and ±100 for the full control effect
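A one-generation exposure of luciferase-tagged malaria parasites in RPMI 1640/Albumax erythrocyte culture, 37 C and 5% CO2. Inhibition is inferred from decreased luminescence after adding detection reagent.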
Pf growth 96h = inhibits malaria parasite growth, 96 h; P. falciparum luciferase reporter growth, 96 h; Potency, µM (top dose mostly 28.7 µM), for the others: at the highest dose activity change, negative = inhibition, most hits filed as inhibitors; 320,000 compounds, 6.9% hits; AID 504834; active = well fitted inhibition curve with a large enough effect; inconclusive = small, poorly fitted or top-dose-only effect, or another doubt; inactive = no such curve, though single readings can be large or run the other way; also: potency is read from the fitted curve at half-maximal effect; % is scaled to controls: 0 for no effect and ±100 for the full control effect
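Cell-based qHTS: luciferase-tagged P. falciparum in erythrocytes (2% hematocrit, 0.05% parasitemia final) incubated with compounds for 96 hours, 37 C, 5% CO2; luciferase detection reagent then added and luminescence measured.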
NS1 inh = blocks influenza NS1 protein function. Potency, µM (top dose mostly 46.1 µM), for inactives: at the top dose activity, positive = more growth. 270,000 compounds, 0.4% hits; also: potency is read from the fitted curve at half-maximal effect; actives are rising curves; nearly all actives have a fitted effect of over 50% in size
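OD600 was taken as the measure of yeast growth restored by compound in an NS1-expressing S. cerevisiae strain. Cells had been washed out of glucose medium and diluted 1:100 into galactose -URA medium, pH 6.0.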
* hit, by the source's call; i = inactive; ? = inconclusive; . = no result shown. In the library only some 21% were active in any assay of this set; here they are far more common. Unless noted, calls follow the shape of the full dose curve.

SMILES	Cycloheximide cs	SARS PLpro yeast	Shiga inhibitor	Pf growth 48h	Pf growth 96h	NS1 inh
OC1(c2ccc3c(c2)OCO3)CCN(Cc2ccccn2)CC1	1.0	-1.4%	-23.0	10.3%	-19.0%	2.7%
CN(C)S(=O)(=O)c1ccc2c(c1)c(=O)c(C(=O)N1CCOCC1)cn2C	-2.1	-1.7%	-12.3	.	117.1%	2.4%
O=C(c1cccc(S(=O)(=O)Nc2ccc(F)cc2)c1)N1CCC1	.	2.9%	.	?	-26.3%	.
CC1(C)CC(=O)c2c(O)cc(OCC(=O)Nc3ccc(S(N)(=O)=O)cc3)cc2O1	-1.8	-2.4%	-7.0	-11.6%	?	7.8%
COCCN(C(=O)COC(=O)Cc1coc2cc3c(cc12)CCC3)c1c(N)n(Cc2ccccc2)c(=O)[nH]c1=O	.	-2.9%	.	-10.8%	4.4%	.
CN(CCOC(=O)c1ccc2c(c1)OCO2)C(C)(C)C	7.2	2.0%	14.6	-12.4%	15.8%	.
Cc1cccc(C)c1NC(=O)NC1(C(=O)NCC2CCCO2)CCCCC1 (stereo not drawn)	-7.3	6.1%	-2.1	1.4%	6.9%	3.9%
CCCc1nc(SCC(=O)NCc2ccc3c(c2)OCO3)c2c(=O)n(C)c(=O)n(C)c2n1	.	.	.	.	.	-3.1%
CCN(CC)c1ccc(-c2nc3cnccc3n2C)cc1	32.6*	?	135.2*	97.5%	22.1%	-16.3%
Nc1c([N+](=O)[O-])ccc(Oc2ccccc2)c1Cl	7.4	.	26.3	.	.	.
Clc1ccccc1C1CC(c2ccccc2)=Nc2ccccc2N1 (stereo not drawn)	42.8*	-2.5%	92.9*	59.5%	118.1%	8.8%
COc1ccc(-c2cc(C(=O)NCc3ccco3)c3ccccc3n2)c(OC)c1	10.4	2.1%	-4.3	?	-27.3%	-9.2%
Cc1ccc(NC(=O)CN2CCN(C(=O)c3ccco3)CC2)cc1	-3.9	1.0%	-4.1	8.2%	-9.0%	-11.6%
Oc1c(Cl)cc(C(c2cc(Cl)c(O)c(Cl)c2)C(c2cc(Cl)c(O)c(Cl)c2)c2cc(Cl)c(O)c(Cl)c2)cc1Cl	.	.	.	.	.	20.0%
CC(C)N(CCNC(=O)c1ccc(OCC2CCCO2)cc1)C(C)C (stereo not drawn)	-2.6	0.1%	-18.5	12.6%	0.0%	-5.6%
CCOC(=O)[C@@H]1[C@H]2COc3ccc(Br)cc3[C@@H]2N2C(=O)N(c3ccc(C(F)(F)F)cc3)C(=O)[C@@]12C	-3.0	-6.5%	1.4	?	9.28µM*	28.9%
C=CCNC(=O)c1onc(CSc2ccc(F)cc2)c1C(=O)NCC=C	.	2.6%	.	?	-60.1%	.
COCC1CCCCN1C(=O)c1cccc(OC2CCN(S(C)(=O)=O)CC2)c1 (stereo not drawn)	15.6*	0.3%	16.1	26.6%	?	1.4%
CC(C)n1nnnc1SCC(=O)NNC(=O)C1CCCCC1	-4.7	9.5%	-13.4	7.9%	9.5%	1.3%
CC(=O)Nc1ccc(S(=O)(=O)NCCc2ccc(S(N)(=O)=O)cc2)cc1	-0.6	16.4%	31.9	.	10.4µM*	3.8%
O=C(Nc1ccncc1)Nc1ccccn1	-3.5	1.6%	60.2	-10.3%	8.28µM*	-5.5%
COc1ccc(NC(=S)N2CCC(C(=O)c3ccc(C)cc3)CC2)cc1	8.9*	15.5%	-1.2	?	63.7%	-16.8%
O=C(/C=C/c1cn(-c2ccccc2)nc1-c1ccccc1)Nc1ccc(C(=O)O)cc1	14.2	-1.3%	63.0*	49.7%	0.0%	.
COc1ccccc1CCNC(=O)C(=O)Nc1cc2c3c(c1)C(C)C(=O)N3CCC2 (stereo not drawn)	.	-0.9%	.	13.1µM*	?	.
CCc1ccc(-c2nn(-c3cc(Cl)ccc3[N+](=O)[O-])c(=O)c3ccccc23)cc1	-3.8	4.4%	-9.0	?	9.28µM*	6.0%
SMILES	Cycloheximide cs	SARS PLpro yeast	Shiga inhibitor	Pf growth 48h	Pf growth 96h	NS1 inh
CC1=CCC(C(=O)O)C(C(=O)Nc2ccc(-c3nc4ccc(C)cc4s3)cc2)C1 (stereo not drawn)	53.7*	1.1%	104.4*	242.6%	i	-0.6%
Cc1cccc(-n2ccnc2SCC(=O)N2CCCc3ccccc32)c1C	10.3	23.3%	-14.4	-10.6%	-28.7%	-14.9%
Cc1ccc(NC(=O)COC(=O)c2ccco2)cc1	36.7*	-1.5%	54.1*	28.3%	43.2%	1.2%
COc1cccc(-n2nnnc2SCC(=O)c2cc(OC)ccc2OC)c1	7.0	0.3%	-8.3	21.0%	11.7µM*	0.0%
CCOc1ccc(C(C)=O)cc1CSc1nnc(-c2cccs2)n1CC1CCCO1 (stereo not drawn)	-3.2	-0.7%	-11.7	.	-11.4%	0.1%
C#CCOC(=O)Nc1ccc(OCC(F)(F)F)nc1	21.2*	-0.1%	45.5*	34.6%	39.5%	-7.4%
CN(CC(=O)N1CCCCCC1)S(=O)(=O)c1ccc(Br)s1	32.6*	.	80.4*	20.3%	34.2%	-4.0%
Fc1ccc(C2=NNC(=NCc3ccccc3)SC2)cc1F	33.6*	0.6%	64.4*	?	?	.
COc1ccc(-c2ccc(C3C4C=CCC(C)C4C(=O)N3Cc3ccccc3)c(F)c2)cc1C (stereo not drawn)	10.8	.	17.1	.	.	.
CCOc1ccc(NC(=O)CSc2nnnn2C2CC2)cc1S(=O)(=O)N1CCCC1	.	-7.1%	.	?	14.7µM*	.
CC1(C)CC(=O)C2=C(C1)N(c1ccc(Cl)cc1)C(=O)C2(O)C(F)(F)F (stereo not drawn)	-3.4	5.9%	1.0	3.5%	-9.5%	4.2%
COc1ccc(/C=N/NC(=O)c2cc(-c3ccccc3OC(C)C)nc3ccccc23)cc1CN1CCOCC1	-1.6	-1.9%	12.5	3.3%	1.6%	0.3%
COc1cc(OC)cc(-c2c(-c3cccs3)c3cc(-c4ccc5[nH]ccc5c4)ccc3n2C)c1	.	1.8%	.	6.57µM*	2.33µM*	.
CCOc1ccccc1NC(C)C(=O)NC(=O)NC1CCCCC1 (stereo not drawn)	.	-7.2%	.	?	13.1µM*	.
Cc1cc(=O)oc(C)c1C(=O)OCC(=O)c1ccc(Cl)cc1	34.9*	-7.9%	79.9*	0.0%	29.5%	-15.9%
O=C(CSc1cccc[n+]1[O-])Nc1cc([N+](=O)[O-])ccc1Cl	-2.6	-1.9%	-7.2	22.3%	0.5%	.
CC(=O)c1cc(CC(=O)N2CCc3c([nH]c4ccccc34)C2c2ccccn2)cs1 (stereo not drawn)	1.0	-0.3%	18.1	?	?	-0.2%
O=C(CCCc1nc(-c2ccc(Cl)cc2)no1)NC1CCCCC1	-1.5	1.1%	-3.7	11.3%	8.1%	-13.7%
O=C(Cc1cccc(Cl)c1)Nc1ccc(Br)cc1	16.9*	-1.4%	25.6	7.5%	18.5%	-9.2%
CCOc1ccccc1N1CCN(C(=O)c2c(-c3ccccc3Cl)noc2C)CC1	-2.2	7.7%	-5.9	9.28µM*	-8.7%	-9.3%
CSc1nnc(-c2cccs2)n1C	0.2	-0.4%	-6.4	11.9%	46.7%	0.0%
